Test results taken from PubChem BioAssay (NCI).
About 79,000 compounds went through this panel and 15% of them were active in at least one assay; those are over-represented in the sample as a whole. Cut-off read from the data, not from the text of the source: active = growth inhibition above about 70%; inactive = the rest.

Columns and labels:
[1] = NCI Yeast Anticancer Drug Screen. Data for the rad50 strain (AID 155);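 note: 0% = growth of vehicle-only cultures of the same strain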; conditions: S. cerevisiae rad50 strain growth inhibition; at 50.0 µM; stronger effect = higher value
Outline: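 DNA repair mutant yeast, compound exposure, growth read-out; inhibition is taken relative to vehicle.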

[2] = NCI Yeast Anticancer Drug Screen. Data for the mec2-1 strain (AID 157); conditions: S. cerevisiae mec2-1 strain, at 50.0 µM, stronger effect = higher value
Outline: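 Vehicle-treated cultures served as reference for growth inhibition of compound-exposed mec2-1 yeast.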

[3] = NCI Yeast Anticancer Drug Screen. Data for the sgs1 mgt1 strain (AID 161);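 note: 0% = growth of cultures given vehicle only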; conditions: S. cerevisiae sgs1 mgt1 strain, at 50.0 µM, stronger effect = higher value
Outline: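 Inhibition of yeast growth, normalised to vehicle-treated controls, is reported for a strain bearing genetic alterations in DNA damage repair.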

[4] = NCI Yeast Anticancer Drug Screen. Data for the cln2 rad14 strain (AID 165);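 note: 0% = growth equal to vehicle treated cultures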; conditions: S. cerevisiae cln2 rad14 strain, at 50.0 µM, stronger effect = higher value
Outline: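 Each compound was tested on cln2 rad14 yeast. Inhibition of growth was calculated against vehicle-exposed controls.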

[5] = NCI Yeast Anticancer Drug Screen. Data for the bub3 strain (AID 167); conditions: S. cerevisiae bub3 mutant strain, at 50.0 µM, stronger effect = higher value
Outline: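 In this screen, a yeast mutant lacking normal mitotic checkpoint function is challenged with compound. Relative growth versus vehicle gives the inhibition value.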

[6] = NCI Yeast Anticancer Drug Screen. Data for the mlh1 rad18 strain (AID 175); conditions: S. cerevisiae mlh1 rad18 strain growth inhibition; at 50.0 µM; stronger effect = higher value
Outline: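 Vehicle-treated cultures served as the reference for growth inhibition in a yeast strain carrying DNA damage repair alterations exposed to each compound.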

Measured: growth inhibition

Cc1ccc(CN2CCOCC2)c(O)c1
inactive: [1] 18.9% | [2] 9.15% | [3] -0.65% | [4] -0.1% | [5] -7.45% | [6] -11.4%

Cc1c(C(=O)CC(=O)C(=O)Nc2cccc(C(F)(F)F)c2)[n+](=O)c2ccccc2n1[O-]
inactive: [1] 45.8% | [2] 43.1% | [3] 28.6% | [4] 14.2% | [5] 38.4% | [6] 31.6%

C=CCOc1ccc2cc(Br)ccc2c1
inactive: [1] 3.85% | [2] -2.55% | [3] 6.3% | [4] -24.1% | [5] 4.4% | [6] 14.9%

COc1ccc(N=C2[Se]C(=NC(=O)c3ccccc3)N(c3ccc(OC)cc3)C2=Nc2ccc(OC)cc2)cc1
inactive: [1] 13.1% | [2] -25.5% | [3] -22.2% | [4] -36% | [5] 1.3% | [6] -7.95%

O=C(C[n+]1ccncc1)c1ccccc1
inactive: [1] -20.8% | [2] -18.7% | [3] -6.35% | [4] -6.25% | [5] -10.2% | [6] 2.65%

CC1=CCCCC1(C)/C(C)=N/Nc1ccc([N+](=O)[O-])cc1[N+](=O)[O-] (stereo not drawn)
inactive: [1] 2.05% | [2] 7.3% | [3] 2.8% | [4] 2.75% | [5] -1.4% | [6] -15.3%

Nc1c(S(=O)(=O)O)cc(Nc2cccc(S(=O)(=O)/C=C/S(=O)(=O)O)c2)c2c1C(=O)c1ccccc1C2=O
inactive: [1] 8.4% | [2] -28.9% | [3] -1.2% | [4] -2.45% | [5] 0.85% | [6] -14.2%

Nc1ccccc1C(=O)Nc1ccc(Cl)cc1C(=O)O
inactive: [1] -7% | [2] -3% | [3] -14.2% | [4] -14.8% | [5] 2.65% | [6] -5.1%

CC(=O)C1C(=O)C(=O)N(c2ccccc2N2C(=O)C(=O)C(C(C)=O)C2=O)C1=O (stereo not drawn)
inactive: [1] 18.6% | [2] -2.25% | [3] 10.8% | [4] 17.8% | [5] -2.35% | [6] 25.8%

CCCCCCCCCCCCCCCCc1c(C)nc(N(C)C)oc1=O
inactive: [1] 18.8% | [2] 23% | [3] -4.4% | [4] 8.2% | [5] 21.1% | [6] 2.25%

c1ccc2c(c1)CCc1cc3cc4c(nc3nc1-2)-c1ccccc1CC4
inactive: [1] -14.4% | [2] -15.8% | [3] -14.1% | [4] -9.4% | [5] -1.75% | [6] -15.2%

Nc1c2cc3ccc2nc2ccc(cc12)OCCOCCOCCOCCOCCOCCO3
inactive: [1] -3.05% | [2] -16.1% | [3] -9.55% | [4] -12% | [5] -0.35% | [6] -21.2%

O=C(Cc1ccccc1CC(=O)Oc1ccccc1)Oc1ccccc1
inactive: [1] 9.1% | [2] -3.9% | [3] 10.8% | [4] 5.2% | [5] 18.9% | [6] 5.75%

O=S(=O)(Nc1nccs1)c1ccc(NCc2c3ccccc3nc3ccccc23)cc1
inactive: [1] 62.2% | [2] 54.7% | [3] 42.3% | [4] 30% | [5] 17.7% | [6] 49.5%

NC(=O)NC(NC(=O)NC(NC(N)=O)c1ccco1)c1ccco1 (stereo not drawn)
inactive: [1] 11.3% | [2] 15.4% | [3] 10.7% | [4] 6.1% | [5] 2.05% | [6] 15.3%

C=CCOC(=O)NC(CCC(=O)O)C(=O)O (stereo not drawn)
inactive: [1] 21.1% | [2] -0.35% | [3] 19.3% | [4] 11% | [5] 3.4% | [6] 21%

N#C/C(=C\c1ccccn1)c1ccc(Cl)cc1
inactive: [1] 3.15% | [2] 1.1% | [3] 11.5% | [4] -17.4% | [5] 17.3% | [6] 53.7%

CC(CCC(=O)O)[C@H]1CCC2[C@@H]3C(=O)C[C@@H]4CC(O)CC[C@]4(C)C3CC[C@@]21C (stereo partly drawn)
inactive: [1] 38.8% | [2] 18.1% | [3] 41.5% | [4] 35.8% | [5] 19.9% | [6] 23.1%

O=C1c2ccccc2C2(O)Nc3cc(O)ccc3C12O (stereo not drawn)
inactive: [1] -24.6% | [2] -23.1% | [3] -15.1% | [4] -14.1% | [5] -11.8% | [6] -19.6%

COc1cccc(/C=C\C#N)c1
inactive: [1] -23.1% | [2] -1.3% | [3] -45% | [4] -7.05% | [5] -26.9% | [6] -22.1%

CC1=C(CC2C(=O)N(c3ccccc3)S(=O)(=O)NC2C)C(=O)N(c2ccccc2)S(=O)(=O)N1C (stereo not drawn)
inactive: [1] 20.1% | [2] 4% | [3] -14% | [4] -17.1% | [5] -1.65% | [6] 8.5%

O=C1C(=O)c2ccccc2C(O)=C1c1ccccc1
inactive: [1] 28.6% | [2] 22.8% | [3] 47.2% | [4] 7.75% | [5] 5.6% | [6] 51%

CCC(=O)Nc1ncnc2ncn(C(=O)CC)c12
inactive: [1] -8.7% | [2] -48.2% | [3] -32.9% | [4] -23.6% | [5] -45.1% | [6] 9.65%

Cc1ccc2nc(N/N=C/c3sccc3C)cc(C)c2c1
inactive: [1] -24.3% | [2] -19.9% | [3] -20.9% | [4] -3.25% | [5] -30.1% | [6] -21.4%

CC(=O)Nc1c(Cl)c(Cl)c2c(c1Cl)Cc1cc([N+](=O)[O-])ccc1-2
inactive: [1] 9.2% | [2] -12.8% | [3] 7.6% | [4] -9.1% | [5] 3.15% | [6] 2.1%

O=[N+]([O-])c1cc(C2ON=C(c3ccccc3)N2C23CC4CC(CC(C4)C2)C3)ccc1Cl (stereo not drawn)
inactive: [1] -9.1% | [2] 10.2% | [3] 2.7% | [4] 16% | [5] -0.85% | [6] -8.2%

CN(C)N1C(=C(C#N)C#N)C(c2ccccc2)CC1C#N (stereo not drawn)
inactive: [1] 9.55% | [2] 12.9% | [3] -22.8% | [4] 13.2% | [5] -25.8% | [6] -41.5%

CCc1ccc(/C(C#N)=C/c2ccccc2Cl)cc1
inactive: [1] 21.9% | [2] 40.5% | [3] 26.4% | [4] 10.2% | [5] 35.2% | [6] 27.1%

Cc1cnc(NCCCCNc2ncc(C)c(-c3ccccc3O)n2)nc1-c1ccccc1O
inactive: [1] -5.25% | [2] 1.55% | [3] -0.55% | [4] -27.1% | [5] -3.65% | [6] 4.8%

CC(=N/NC(=S)NCCN1CCCC1)/C(C)=N\NC(=S)NCCN1CCCC1
inactive: [1] 50.6% | [2] 4.95% | [3] 47.6% | [4] 10.6% | [5] 12.7% | [6] 35.1%

O=c1[nH]c(=S)c2ncn(C3OC(CO)C(O)C3O)c2[nH]1 (stereo not drawn)
inactive: [1] -0.5% | [2] -13.7% | [3] -11.1% | [4] 4.4% | [5] -1.1% | [6] 11.8%

CN1CCCn2c(nc3ccccc3c2=O)C1
inactive: [1] -1.4% | [2] -4.65% | [3] -5.55% | [4] 14.5% | [5] -0.5% | [6] -4.35%

CC(=O)CC(=O)ON(C)C(C)=O
inactive: [1] -8.85% | [2] 19.2% | [3] -15.8% | [4] 8.45% | [5] -14.3% | [6] -11.6%

O=C1CCNC/C1=C\c1ccccc1
inactive: [1] 6.25% | [2] -14.3% | [3] 8.9% | [4] 13.4% | [5] -19.2% | [6] 6.55%

CNC(CCNCCc1ccccc1)CNCCc1ccccc1 (stereo not drawn)
inactive: [1] 44.1% | [2] 4.8% | [3] 22.8% | [4] 3.85% | [5] 5.7% | [6] 22.2%

CN(C)CCCNc1nc(Cl)nc2nc(-c3ccccc3)c(-c3ccccc3)nc12
inactive: [1] 50.2% | [2] 31% | [3] 60.5% | [4] 36% | [5] 28.9% | [6] 61.2%

CC(=O)Nc1ccc(C2CC(c3ccc([N+](=O)[O-])cc3)=Nc3ccccc3S2)cc1 (stereo not drawn)
inactive: [1] 32.8% | [2] 24.6% | [3] 34.1% | [4] 17.6% | [5] 13.9% | [6] 49.9%

COC(=O)C1=C(C(=O)OC)P2(C)(C)OC(c3ccccc3)CN2C1(c1ccccc1)c1ccccc1 (stereo not drawn)
inactive: [1] 18% | [2] 9.15% | [3] -2.4% | [4] -80% | [5] 0.3% | [6] 40.9%
